Values joined by “and” are separate entries in the source; they are usually repeats but may differ in a detail not shown here. Identical values can stand only once. This is part of a sample that, as a whole, favours compounds with a hit. Of some 79,000 tested, about 15% had one in any assay. Some compounds were tested as several samples or in several runs, with calls that do not always agree. Active and inactive are the calls of the source. Cut-off read from the data, not from the text of the source: active = growth inhibition above about 70%; inactive = the rest.
Columns and labels:
[1] = NCI Yeast Anticancer Drug Screen. Data for the rad52 strain (AID 147);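 note: 0% = growth of vehicle-treated control cultures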; details: S. cerevisiae rad52 mutant growth inhibition, stronger effect = higher value
Procedure, shortened: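 Screen used a yeast mutant impaired in DNA repair. After compound exposure, growth was measured. Values reflect inhibition compared with vehicle-treated cells.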

[2] = NCI Yeast Anticancer Drug Screen. Data for the wt1 strain (AID 149);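 note: 0% = growth of vehicle-treated wt1 cultures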; details: S. cerevisiae wt1 strain (SPY 50644) growth inhibition, stronger effect = higher value
Procedure, shortened: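 Each compound is tested on wt1 yeast and the loss of growth versus vehicle gives the inhibition value.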

[3] = NCI Yeast Anticancer Drug Screen. Data for the rad50EPP+ strain (AID 151);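 note: 0% = growth of vehicle-treated control cultures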; details: S. cerevisiae rad50 mutant strain, stronger effect = higher value
Procedure, shortened: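 Exposing the rad50EPP+ strain to each compound, growth was compared with vehicle-only cultures to give inhibition.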

[4] = NCI Yeast Anticancer Drug Screen. Data for the mgt1 strain (AID 153); details: S. cerevisiae mgt1 mutant growth inhibition, stronger effect = higher value
Procedure, shortened: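 Genetically defined yeast (mgt1) treated with compound; inhibition of growth expressed against vehicle-treated controls.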

[5] = NCI Yeast Anticancer Drug Screen. Data for the rad50 strain (AID 155);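 note: 0% = growth of vehicle-only cultures of the same strain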; details: S. cerevisiae rad50 strain growth inhibition, stronger effect = higher value
Procedure, shortened: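 Vehicle-treated cultures provide the reference for the growth inhibition reported for compound-exposed, repair-deficient yeast.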

[6] = NCI Yeast Anticancer Drug Screen. Data for the mec2-1 strain (AID 157); details: S. cerevisiae mec2-1 strain, stronger effect = higher value
Procedure, shortened: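 Readout is yeast growth inhibition, normalised to vehicle-treated controls, in the mec2-1 strain exposed to compound.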

[7] = NCI Yeast Anticancer Drug Screen. Data for the rad14 strain (AID 159);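 note: 0% = growth of vehicle-treated control cultures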; details: S. cerevisiae rad14 strain growth inhibition, stronger effect = higher value
Procedure, shortened: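 Inhibition of growth is reported for a repair-deficient yeast mutant following compound treatment, calculated relative to cultures that received vehicle.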

[8] = NCI Yeast Anticancer Drug Screen. Data for the sgs1 mgt1 strain (AID 161);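 note: 0% = growth of cultures given vehicle only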; details: S. cerevisiae sgs1 mgt1 strain, stronger effect = higher value
Procedure, shortened: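 Compounds are added to genetically altered yeast, and growth is compared with cultures given vehicle alone to give percent inhibition.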

[9] = NCI Yeast Anticancer Drug Screen. Data for the CLN2oe strain (AID 163);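 note: 0% = growth of vehicle-only control cultures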; details: S. cerevisiae CLN2oe strain, stronger effect = higher value
Procedure, shortened: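 Values reflect how much compound exposure reduced yeast growth, referenced to vehicle-exposed cells. Assay organism is a strain with a defined genetic change affecting cell-cycle control.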

[10] = NCI Yeast Anticancer Drug Screen. Data for the cln2 rad14 strain (AID 165);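 note: 0% = growth equal to vehicle treated cultures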; details: S. cerevisiae cln2 rad14 strain, stronger effect = higher value
Procedure, shortened: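 Relative to vehicle controls, growth inhibition of compound-treated cln2 rad14 yeast was recorded.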

[11] = NCI Yeast Anticancer Drug Screen. Data for the bub3 strain (AID 167); details: S. cerevisiae bub3 mutant strain, stronger effect = higher value
Procedure, shortened: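 Mutant yeast screening strain plus compound; vehicle-treated cultures serve as the 0% inhibition reference.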

[12] = NCI Yeast Anticancer Drug Screen. Data for the wt2 strain (AID 169); details: S. cerevisiae wt2 strain growth inhibition, stronger effect = higher value
Procedure, shortened: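 Values express reduction in yeast growth under compound treatment, referenced to vehicle-treated cells.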

[13] = NCI Yeast Anticancer Drug Screen. Data for the mlh1 strain (AID 171);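 note: 0% = growth of vehicle-treated control cultures of the same strain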; details: S. cerevisiae mlh1 strain growth inhibition, stronger effect = higher value
Procedure, shortened: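 Steps: expose the defined-mutant yeast strain to compound; expose a parallel culture to vehicle; measure growth; express compound effect as inhibition relative to the vehicle culture.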

[14] = NCI Yeast Anticancer Drug Screen. Data for the sgs1 strain (AID 173);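 note: 0% = growth of vehicle-only control cultures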; details: S. cerevisiae sgs1 mutant, stronger effect = higher value
Procedure, shortened: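 Treat defined-mutant yeast with compound; measure growth; calculate inhibition relative to vehicle-treated cells.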

[15] = NCI Yeast Anticancer Drug Screen. Data for the mlh1 rad18 strain (AID 175); details: S. cerevisiae mlh1 rad18 strain growth inhibition, stronger effect = higher value
Procedure, shortened: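 Test agents were incubated with a yeast strain of defined genotype (DNA damage repair defect). Inhibition of growth was derived by comparison with vehicle-exposed cultures.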

[16] = NCI Yeast Anticancer Drug Screen. Data for the rad18 strain (AID 177); details: S. cerevisiae rad18 mutant growth inhibition, stronger effect = higher value
Procedure, shortened: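 A genetically defined yeast mutant impaired in DNA damage repair was treated with test compounds, then its growth was measured against cultures receiving vehicle alone.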

[17] = at 5.0 µM (retest, dose inferred, filed as 0.5)
[18] = at 50.0 µM (retest, dose inferred, filed as 5.0)

Measured: growth inhibition

COc1cc([C@@H]2c3cc4c(cc3[C@@H](Nc3ccc(NC(=O)c5cc([N+](=O)[O-])cn5C)cc3)[C@H]3COC(=O)[C@H]23)OCO4)cc(OC)c1O
50% (inactive) and 84% (active): [10]; [18]
67.5% (inactive) and 75.9% (active): [5]; at 50.0 µM
67.5% (inactive) and 74.8% (active): [6]; at 50.0 µM
37% (inactive) and 80% (active): [15]; [17]
53% (inactive) and 93% (active): [8]; [18]
62% (inactive) and 95% (active): [15]; [18]
inactive: [1]; at 1.2 µM 25% | [2]; at 1.2 µM 9% | [2]; at 3.7 µM 20% | [2]; at 11.0 µM 26% | [2]; at 33.0 µM 32% | [2]; at 100.0 µM 36% | [3]; at 1.2 µM 4% | [3]; at 3.7 µM 10% | [3]; at 11.0 µM 27% | [3]; at 33.0 µM 14% | [3]; at 100.0 µM 22% | [4]; at 1.2 µM -3% | [4]; at 3.7 µM 5% | [4]; at 11.0 µM 14% | [4]; at 33.0 µM 35% | [4]; at 100.0 µM 41% | [5]; at 1.2 µM 11% | [6]; at 1.2 µM -16% | [6]; at 3.7 µM 6% | [6]; [17] 38% and 52% | [6]; at 11.0 µM 42% | [6]; at 33.0 µM 66% | [7]; at 1.2 µM 4% | [7]; at 3.7 µM 16% | [7]; at 11.0 µM 18% | [7]; at 33.0 µM 50% | [7]; at 100.0 µM 59% | [8]; [17] 16% and 54% | [8]; at 50.0 µM 47.5% and 67% | [9]; at 1.2 µM 19% | [9]; at 3.7 µM 23% | [9]; at 11.0 µM 44% | [9]; at 33.0 µM 58% | [10]; [17] 16% and 22% | [10]; at 50.0 µM 47% and 49.9% | [11]; at 1.2 µM -10% | [11]; at 3.7 µM 0% | [11]; [17] 19% and 42% | [11]; at 11.0 µM 14% | [11]; at 33.0 µM 36% | [11]; at 50.0 µM 26.8% and 51.2% | [11]; at 100.0 µM 43% | [12]; at 1.2 µM -28% | [12]; at 3.7 µM -12% | [12]; at 11.0 µM -8% | [12]; at 33.0 µM 6% | [12]; at 100.0 µM 17% | [13]; at 1.2 µM -15% | [13]; at 3.7 µM 5% | [13]; at 11.0 µM 22% | [13]; at 33.0 µM 39% | [13]; at 100.0 µM 53% | [14]; at 1.2 µM -6% | [14]; at 3.7 µM 6% | [14]; at 11.0 µM 30% | [14]; at 33.0 µM 44% | [14]; at 100.0 µM 49% | [16]; at 1.2 µM -9% | [16]; at 3.7 µM 3% | [16]; at 11.0 µM 27% | [16]; at 33.0 µM 43% | [16]; at 100.0 µM 53%
46% (inactive) and 90% (active): [11]; [18]
active: [1]; at 3.7 µM 84% | [1]; at 11.0 µM 92% | [1]; at 33.0 µM 91% | [1]; at 100.0 µM 93% | [5]; at 3.7 µM 74% | [5]; [17] 92% and 96% | [5]; at 11.0 µM 88% | [5]; at 33.0 µM 92% | [5]; [18] 95% and 97% | [5]; at 100.0 µM 92% | [6]; [18] 79% and 96% | [6]; at 100.0 µM 74% | [9]; at 100.0 µM 77%
20.1% (inactive) and 74.3% (active): [15]; at 50.0 µM

O=c1nc2n(Cc3ccccc3)c3ccccc3nc-2c(=O)[nH]1
inactive: [1]; at 1.2 µM 0% | [1]; at 3.7 µM 2% | [1]; at 11.0 µM 6% | [1]; at 33.0 µM 4% | [1]; at 100.0 µM 4% | [2]; at 1.2 µM -1% | [2]; at 3.7 µM 4% | [2]; at 11.0 µM 2% | [2]; at 33.0 µM 2% | [2]; at 100.0 µM 3% | [3]; at 1.2 µM 7% | [3]; at 3.7 µM 30% | [4]; at 1.2 µM -5% | [4]; at 3.7 µM 5% | [5]; at 1.2 µM -2% | [5]; at 3.7 µM -1% | [5]; [17] -15% | [5]; at 11.0 µM 2% | [5]; at 33.0 µM -1% | [5]; [18] 13% | [5]; at 50.0 µM 26.1% | [5]; at 100.0 µM 1% | [6]; at 1.2 µM -2% | [6]; at 3.7 µM 3% | [6]; [17] -2% | [6]; at 11.0 µM 5% | [6]; at 33.0 µM 6% | [6]; [18] -5% | [6]; at 50.0 µM 37.9% | [6]; at 100.0 µM 12% | [7]; at 1.2 µM 0% | [7]; at 3.7 µM 3% | [7]; at 11.0 µM 5% | [7]; at 33.0 µM 1% | [7]; at 100.0 µM 1% | [8]; [17] 39% | [9]; at 1.2 µM -12% | [9]; at 3.7 µM -7% | [9]; at 11.0 µM 3% | [9]; at 33.0 µM 5% | [9]; at 100.0 µM 0% | [10]; [17] 6% | [10]; [18] 22% | [10]; at 50.0 µM 28.2% | [11]; at 1.2 µM -3% | [11]; at 3.7 µM -6% | [11]; [17] 19% | [11]; at 11.0 µM -3% | [11]; at 33.0 µM -6% | [11]; [18] 1% | [11]; at 50.0 µM 11.4% | [11]; at 100.0 µM -8% | [12]; at 1.2 µM -2% | [12]; at 3.7 µM 3% | [12]; at 11.0 µM 67% | [13]; at 1.2 µM -3% | [13]; at 3.7 µM 3% | [13]; at 11.0 µM 65% | [14]; at 1.2 µM -2% | [14]; at 3.7 µM 11% | [15]; [17] 37% | [15]; [18] 39% | [15]; at 50.0 µM 26.6% | [16]; at 1.2 µM 0% | [16]; at 3.7 µM 1% | [16]; at 11.0 µM 4% | [16]; at 33.0 µM 9% | [16]; at 100.0 µM 9%
active: [3]; at 11.0 µM 74% | [3]; at 33.0 µM 92% | [3]; at 100.0 µM 97% | [4]; at 11.0 µM 74% | [4]; at 33.0 µM 94% | [4]; at 100.0 µM 96% | [8]; [18] 96% | [8]; at 50.0 µM 97.2% | [12]; at 33.0 µM 93% | [12]; at 100.0 µM 96% | [13]; at 33.0 µM 93% | [13]; at 100.0 µM 97% | [14]; at 11.0 µM 74% | [14]; at 33.0 µM 94% | [14]; at 100.0 µM 97%

From PubChem BioAssay (NCI)
